Hit rate of the full screen: of about 5,500 compounds, about 2,000 (36%) were called active. Roughly 18% stayed inconclusive and do not appear here. Rule as the data show it: active = normalized growth mostly below about 0.91 (no sharp cut-off); inconclusive = no clear call, values can overlap the other calls; inactive = mostly above about 0.92. Some of the results follow.
Assay: chemical genetic growth profiling, strain panel (AID 1159580);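 also: tested at 20 µM; growth read once vehicle control cultures reached saturation at 30 °C; 1 = growth at the plate median or of vehicle wells; lower values mean less growth of the strain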
Details: growth OD

Measured: normalized growth

COc1cc2c(cc1OC)C(=O)c1ccc(OC)c(OC)c1OCC(=O)C2
inactive: S. cerevisiae deletion strains, locus YAL013W, strain DEP1, hits give low values 1.01 | S. cerevisiae deletion strains, locus YBR021W, strain FUR4, hits give low values 1.08 | S. cerevisiae deletion strains, locus YBR229C, strain ROT2, hits give low values 1.01 | S. cerevisiae deletion strains, locus YCL029C, strain bik1, hits give low values 1.01 | S. cerevisiae deletion strains, locus YDL035C, strain GPR1, hits give low values 1.05 | S. cerevisiae deletion strains, locus YDL074C, strain BRE1, hits give low values 1.05 | S. cerevisiae deletion strains, locus YDL101C, strain DUN1, hits give low values 0.993 | S. cerevisiae deletion strains, locus YDL185W, strain tfp1, hits give low values 0.982 | S. cerevisiae deletion strains, locus YDL192W, strain arf1, hits give low values 1.04 | S. cerevisiae deletion strains, locus YDR101C, strain arx1, hits give low values 1.06 | S. cerevisiae deletion strains, locus YDR162C, strain NBP2, hits give low values 1.04 | S. cerevisiae deletion strains, locus YDR318W, strain mcm21, hits give low values 1.01 | S. cerevisiae deletion strains, locus YDR388W, hits give low values 1.01 | S. cerevisiae deletion strains, locus YDR502C, strain sam2, hits give low values 0.991 | S. cerevisiae deletion strains, locus YEL061C, strain CIN8, hits give low values 1.01 | S. cerevisiae deletion strains, locus YER110C, hits give low values 1.01 | S. cerevisiae deletion strains, locus YER155C, strain BEM2, hits give low values 0.992 | S. cerevisiae deletion strains, locus YER167W, strain BCK2, hits give low values 0.995 | S. cerevisiae deletion strains, locus YGL078C, strain dbp3, hits give low values 0.963 | S. cerevisiae deletion strains, locus YGL086W, strain mad1, hits give low values 1.02 | S. cerevisiae deletion strains, locus YGL248W, strain PDE1, hits give low values 0.994 | S. cerevisiae deletion strains, locus YGR078C, strain PAC10, hits give low values 1.02 | S. cerevisiae deletion strains, locus YGR135W, strain pre9, hits give low values 0.968 | S. cerevisiae deletion strains, locus YGR252W, strain gcn5, hits give low values 1.05 | S. cerevisiae deletion strains, locus YHR030C, strain SLT2, hits give low values 1 | S. cerevisiae deletion strains, locus YHR079C, strain IRE1 (second series), hits give low values 1 | S. cerevisiae deletion strains, locus YHR094C, strain hxt1, hits give low values 0.991 | S. cerevisiae deletion strains, locus YHR129C, strain ARP1, hits give low values 1 | S. cerevisiae deletion strains, locus YHR200W, strain rpn10, hits give low values 1.02 | S. cerevisiae deletion strains, locus YIL066C, strain RNR3, hits give low values 1.01 | S. cerevisiae deletion strains, locus YIL073C, strain SPO22, hits give low values 0.954 | S. cerevisiae deletion strains, locus YIL125W, strain kgd1, hits give low values 1.01 | S. cerevisiae deletion strains, locus YIR030C, strain dcg1, hits give low values 1 | S. cerevisiae deletion strains, locus YJL095W, strain BCK1, hits give low values 1.01 | S. cerevisiae deletion strains, locus YJL134W, strain LCB3, hits give low values 1.01 | S. cerevisiae deletion strains, locus YJL168C, strain set2, hits give low values 1 | S. cerevisiae deletion strains, locus YJL187C, strain SWE1 (second series), hits give low values 1.01 | S. cerevisiae deletion strains, locus YJR043C, strain POL32, hits give low values 1.09 | S. cerevisiae deletion strains, locus YJR075W, strain HOC1, hits give low values 0.997 | S. cerevisiae deletion strains, locus YKL009W, strain mrt4, hits give low values 1.01 | S. cerevisiae deletion strains, locus YKL068W, hits give low values 0.988 | S. cerevisiae deletion strains, locus YKL085W, strain MDH1 (second series), hits give low values 0.962 | S. cerevisiae deletion strains, locus YKL085W, strain MDH1, hits give low values 0.962 | S. cerevisiae deletion strains, locus YKR001C, strain vps1, hits give low values 1 | S. cerevisiae deletion strains, locus YLR039C, strain RIC1, hits give low values 1.03 | S. cerevisiae deletion strains, locus YLR058C, strain SHM2, hits give low values 1.01 | S. cerevisiae deletion strains, locus YLR102C, strain apc9, hits give low values 1.01 | S. cerevisiae deletion strains, locus YLR262C, strain YPT6, hits give low values 1 | S. cerevisiae deletion strains, locus YLR268W, strain sec22, hits give low values 1 | S. cerevisiae deletion strains, locus YLR330W, strain CHS5, hits give low values 1 | S. cerevisiae deletion strains, locus YLR342W, strain FKS1 (second series), hits give low values 1.13 | S. cerevisiae deletion strains, locus YLR371W, strain rom2, hits give low values 0.984 | S. cerevisiae deletion strains, locus YLR418C, strain cdc73, hits give low values 1.01 | S. cerevisiae deletion strains, locus YML016C, strain PPZ1, hits give low values 1.01 | S. cerevisiae deletion strains, locus YML032C, strain rad52, hits give low values 1.03 | S. cerevisiae deletion strains, locus YML124C, strain tub3, hits give low values 0.983 | S. cerevisiae deletion strains, locus YMR078C, strain ctf18, hits give low values 1 | S. cerevisiae deletion strains, locus YMR223W, strain ubp8, hits give low values 1.01 | S. cerevisiae deletion strains, locus YMR263W, strain SAP30, hits give low values 0.993 | S. cerevisiae deletion strains, locus YMR307W, strain GAS1, hits give low values 1.2 | S. cerevisiae deletion strains, locus YNL067W, strain RPL9B, hits give low values 0.976 | S. cerevisiae deletion strains, locus YNL233W, strain BNI4, hits give low values 1.01 | S. cerevisiae deletion strains, locus YNL250W, strain rad50, hits give low values 0.936 | S. cerevisiae deletion strains, locus YNL271C, strain bni1, hits give low values 0.976 | S. cerevisiae deletion strains, locus YNL298W, strain CLA4, hits give low values 1 | S. cerevisiae deletion strains, locus YNL307C, strain MCK1, hits give low values 0.988 | S. cerevisiae deletion strains, locus YNR052C, strain pop2, hits give low values 0.996 | S. cerevisiae deletion strains, locus YOL006C, strain TOP1, hits give low values 1.27 | S. cerevisiae deletion strains, locus YOL012C, strain htz1 0.675 | S. cerevisiae deletion strains, locus YOL147C, strain pex11, hits give low values 1.01 | S. cerevisiae deletion strains, locus YOR061W, strain CKA2, hits give low values 1.02 | S. cerevisiae deletion strains, locus YOR069W, strain VPS5, hits give low values 1 | S. cerevisiae deletion strains, locus YOR136W, strain idh2, hits give low values 1 | S. cerevisiae deletion strains, locus YOR144C, strain elg1, hits give low values 1 | S. cerevisiae deletion strains, locus YOR184W, strain ser1, hits give low values 1.07 | S. cerevisiae deletion strains, locus YOR316C, strain cot1, hits give low values 0.99 | S. cerevisiae deletion strains, locus YPL055C, strain LGE1, hits give low values 1.09 | S. cerevisiae deletion strains, locus YPR119W, strain clb2, hits give low values 0.977 | S. cerevisiae deletion strains, locus YPR141C, strain kar3, hits give low values 0.972 | S. cerevisiae deletion strains, locus YPR163C, strain tif3, hits give low values 0.999 | S. cerevisiae deletion strains, locus YPR167C, strain met16, hits give low values 0.99 | S. cerevisiae deletion strains, strain wtn01, hits give low values 1.04 | S. cerevisiae strains, strain wild type, hits give low values 1.04

Reference: PubChem BioAssay AID1159580 (chemical genetic matrix, 2015)
